Holding throughout (conditions): concentration: 1 μM, replicates: in singlicate; n = 1
Experiment [1] relates to T1, MEK2.
T1 construct: gene MAP2K2

Experiment [2] deals with T2, MEK3.
T2 construct: gene MAP2K3

Experiment [3] deals with T3, MEK4.
T3 construct: gene MAP2K4

The subject of experiment [4] is T4, MEK5.
T4 construct: gene MAP2K5

Experiment [5] has as its system T5, MEK6.
T5 construct: gene MAP2K6

The test system of experiment [6] is MELK.
Experiment [7] concerns MERTK.
Experiment [8] concerns MET.
Experiment [9] has as its system T6, MINK.
T6 construct: gene MINK1

For experiment [10], the system named is MKK7.
The test system of experiment [11] is MKNK1.
In experiment [12] the test system is MKNK2.
The test system of experiment [13] is T7, MLCK.
T7 construct: gene MYLK3

The test system of experiment [14] is T8, MLK1.
T8 construct: gene MAP3K9

The test system of experiment [15] is MLK2.
The subject of experiment [16] is MLK3.
In experiment [17] the test system is MRCKA.
Experiment [18] has as its system T9, MRCKB.
T9 construct: gene CDC42BPB

Experiment [19] concerns MST1R.
The test system of experiment [20] is T10, MST1.
T10 construct: gene STK4
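Also: KINOMEscan kinase panel screen.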

As to `Cc1ccccc1-n1cnc2c(N)ncnc21` [SKF-97510], the “%Inh” value is on record as 0% in experiment [1]; 0% in experiment [2]; 0% in [3]; 0% in experiment [4]; 20% in experiment [5]; 0% in experiment [6]. The “%Inh” value is 7% in experiment [7]; 0% in experiment [8]; 0% in [9]; 0% in experiment [10]; 0% in experiment [11]; 0% in experiment [12]. Moreover, the “%Inh” value in experiment [13] is recorded as 0%; in [14], 0%; in [15], 0%; in experiment [16] it was 1%; in experiment [17], 0%; in experiment [18], 0%. The “%Inh” value in [19] and in [20] was 0% throughout.
For `O=C(Nc1n[nH]c2cc(-c3cccc(F)c3F)ccc12)C1CC1` [SB-733894], the “%Inh” value in experiment [1] was found to be 11%; in experiment [2], 15%; in [3] it was 1%; in experiment [4], 45%; in [5], 20%; in [6], 0%. Also, the “%Inh” value in experiment [7] turned out to be 0%; in [8] it was 0%; in experiment [9], 58%; in experiment [10] it was 0%; in [11], 0%; in experiment [12] it was 20%. The “%Inh” value in experiment [13] worked out at 18%; in [14] it was 0%; in experiment [15] it was 0%; in experiment [16] it was 4%; in experiment [17], 6%; in experiment [18], 17%. Besides, the “%Inh” value is given as 6% in experiment [19] and 0% in [20].
On to `COc1cc(Nc2nccc(N3CCC(NC(=O)Nc4cc(C)ccc4C)C3)n2)cc(OC)c1OC` (stereo not shown) [GSK1379762], for which the “%Inh” value is reported as 0% in experiment [1]; 0% in experiment [2]; 7% in experiment [3]; 99.8% in experiment [4]; 0% in experiment [5]; 5% in experiment [6]. Also, the “%Inh” value in [7] was 51%; in experiment [8] it was 42%; in [9], 0%; in experiment [10], 0%; in experiment [11] it was 9%; in [12] it was 37%. Also, the “%Inh” value in experiment [13] is given as 0%; in experiment [14], 25%; in [15] it was 4%; in experiment [16] it was 23%; in experiment [17], 0%; in experiment [18], 0%. For the same compound, the “%Inh” value stood at 52% in [19] and 13% in experiment [20].
For `Cc1cccc(-c2nc(Nc3ccc4[nH]ncc4c3)c3ccccc3n2)n1` [GW857175], the “%Inh” value in experiment [1] is on record as 24%; in experiment [2] it was 19%; in experiment [3], 51%; in experiment [4] it was 40%; in experiment [5], 0%; in experiment [6], 25%. Also, the “%Inh” value in [7] stood at 11%; in experiment [8], 2%; in experiment [9], 19%; in [10] it was 12%; in experiment [11] it was 0%; in experiment [12], 0%. Also, the “%Inh” value came to 0% in [13]; 2% in experiment [14]; 22% in [15]; 7% in experiment [16]; 0% in [17]; 72% in [18]. In addition, the “%Inh” value in experiment [19] and in experiment [20] was 0% in each case.
On to `COC(=O)c1c(-c2ccccc2)c2cc(OC)ccc2c(=O)n1Cc1ccccc1`, for which the “%Inh” value was 0% in [1]; 0% in experiment [2]; 18% in experiment [3]; 10% in experiment [4]; 21% in [5]; 0% in experiment [6]. Besides, the “%Inh” value in experiment [7] came to 3%; in [8] it was 0%; in [9], 0%; in experiment [10] it was 7%; in experiment [11] it was 5%; in [12] it was 0%. Further, the “%Inh” value in experiment [13] is 3%; in [14] it was 0%; in experiment [15] it was 9%; in [16] it was 0%; in experiment [17], 0%; in experiment [18], 0%. Also, the “%Inh” value in experiment [19] was found to be 38%; in experiment [20], 15%.
With `Cc1csc(-c2nc(Nc3ccncc3)c3ccccc3n2)n1` [GW869640], the “%Inh” value in [1] amounted to 17%; in [2], 38%; in [3], 29%; in experiment [4], 47%; in [5] it was 0%; in experiment [6] it was 24%. The “%Inh” value was found to be 0% in experiment [7]; 30% in [8]; 55% in [9]; 10% in [10]; 0% in experiment [11]; 38% in [12]. Besides, the “%Inh” value in [13] stood at 2%; in [14] it was 8%; in experiment [15], 60%; in experiment [16], 0%; in experiment [17] it was 0%; in experiment [18], 44%. Further, the “%Inh” value in experiment [19] was found to be 11%; in experiment [20], 18%.
On to `Fc1cccc(COc2nnc(-c3ccc4c(c3)CCO4)o2)c1`, for which the “%Inh” value is 4% in experiment [1]; 0% in experiment [2]; 0% in [3]; 9% in [4]; 0% in experiment [5]; 19% in experiment [6]. Moreover, the “%Inh” value was 0% in experiment [7]; 0% in [8]; 1% in experiment [9]; 13% in experiment [10]; 0% in experiment [11]; 0% in experiment [12]. The “%Inh” value worked out at 7% in experiment [13]; 0% in [14]; 19% in [15]; 0% in experiment [16]; 0% in [17]; 1% in experiment [18]. Besides, the figures for the “%Inh” value in [19] and in experiment [20] were 10% and 0%, respectively.
Regarding `Cc1nnc(-c2ccc3occ(-c4ccc(S(C)=O)cc4)c3c2)[nH]1` (stereo not shown), the “%Inh” value in experiment [1] is 1%; in [2], 19%; in experiment [3], 37%; in experiment [4], 42%; in [5] it was 0%; in [6] it was 0%. Further, the “%Inh” value in [7] turned out to be 13%; in [8], 5%; in [9], 17%; in experiment [10] it was 18%; in [11], 9%; in experiment [12] it was 49%. Besides, the “%Inh” value in experiment [13] was found to be 8%; in experiment [14], 6%; in experiment [15], 3%; in [16] it was 4%; in experiment [17], 1%; in experiment [18], 0%. For the same compound, the “%Inh” value in [19] and in experiment [20] was 0% each time.
Consider `Cn1ccc2ncnc(Oc3ccc(NC(=O)Nc4ccccc4)cc3)c21`, for which the “%Inh” value was 20% in experiment [1]; 20% in experiment [2]; 0% in experiment [3]; 39% in experiment [4]; 0% in experiment [5]; 16% in [6]. For the same compound, the “%Inh” value in experiment [7] is reported as 0%; in [8], 28%; in experiment [9], 16%; in experiment [10], 20%; in [11], 13%; in [12] it was 43%. For the same compound, the “%Inh” value in experiment [13] is 0%; in experiment [14] it was 0%; in experiment [15], 0%; in experiment [16] it was 19%; in experiment [17], 0%; in [18], 16%. The entries for the “%Inh” value in experiment [19] and in [20] were 10% and 0%, respectively.
Take `CCn1c(-c2ccccn2)nc2cnccc21` [SB-736398]: the “%Inh” value in experiment [1] was 0%; in experiment [2] it was 0%; in experiment [3] it was 19%; in experiment [4], 12%; in experiment [5] it was 100%; in experiment [6] it was 22%. The “%Inh” value in [7] amounted to 0%; in [8] it was 15%; in experiment [9] it was 0%; in experiment [10], 0%; in experiment [11] it was 26%; in experiment [12], 24%. Further, the “%Inh” value came out at 0% in experiment [13]; 12% in [14]; 0% in experiment [15]; 7% in [16]; 14% in experiment [17]; 0% in experiment [18]. The “%Inh” value in [19] is reported as 47%; in experiment [20], 29%.
As for `COc1ccc2nc(-c3cccc(C)n3)nc(Nc3ccncc3)c2c1` [GSK204919], the “%Inh” value is reported as 0% in [1]; 0% in experiment [2]; 17% in experiment [3]; 1% in experiment [4]; 0% in [5]; 0% in experiment [6]. In addition, the “%Inh” value in experiment [7] was determined as 15%; in experiment [8], 15%; in experiment [9] it was 30%; in experiment [10] it was 0%; in [11], 0%; in [12] it was 9%. Besides, the “%Inh” value in [13] is recorded as 0%; in [14], 0%; in experiment [15], 0%; in experiment [16], 7%; in experiment [17], 38%; in experiment [18] it was 94.1%. The “%Inh” value in experiment [19] came out at 26%; in experiment [20] it was 11%.

(Values after PMC5540273 (PLoS ONE, 2017).)
